aSyn 5UTR inh = MLPCN primary screen, SNCA 5' untranslated region; alpha-synuclein 5'UTR reporter, inhibitor activity; inhibition, % (tested at 7.5 µM); 300,000 tested, 0.82% active; in the data active = inhibition above about 60%;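 also: H4 neuroglioblastoma cells stably carrying SNCA 5'UTR luciferase fusion; 0% = DMSO wells and 100% = positive control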
Jurkat NFkB inh = lowers PMA/ionomycin-induced NF-kB signal in Jurkat cells; PMA/ionomycin-induced NF-kB luciferase reporter, luminescence; inhibition, % at 4 µM; 330,000 tested, 0.53% active; in the data active = inhibition above about 50%
697 NFkB inh = inhibitors of the PMA/ionomycin-induced NF-kB reporter in 697 B cells | 697 B-cell NF-kB luciferase reporter, 16 h | inhibition, % at 4 µM | 330,000 tested, 0.33% active | AID 435022; in the data active = inhibition above about 35%
Gli-Sufu antag = antagonists of Gli-Sufu signaling. 340,000 tested, 0.74% active. Sufu-KO-LIGHT fibroblasts, Gli luciferase reporter luminescence. AID 588413. inhibition, % at 5 µM;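 active = inhibition above about 55%, limit read from the data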;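 also: 0% = DMSO-treated cells and 100% = wells with medium but no cells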
Mdm2 MdmX PPI = human Mdm2/MdmX binding inhibition; O15151+Q00987; SaOS-2 split-luciferase Mdm2/MdmX complementation, luminescence; inhibition, % at 8 µM; 330,000 tested, 3% active; AID 485346;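 active = inhibition of at least 50% at 8 µM in the primary screen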
Target sequence (O15151 whole entry, looked up): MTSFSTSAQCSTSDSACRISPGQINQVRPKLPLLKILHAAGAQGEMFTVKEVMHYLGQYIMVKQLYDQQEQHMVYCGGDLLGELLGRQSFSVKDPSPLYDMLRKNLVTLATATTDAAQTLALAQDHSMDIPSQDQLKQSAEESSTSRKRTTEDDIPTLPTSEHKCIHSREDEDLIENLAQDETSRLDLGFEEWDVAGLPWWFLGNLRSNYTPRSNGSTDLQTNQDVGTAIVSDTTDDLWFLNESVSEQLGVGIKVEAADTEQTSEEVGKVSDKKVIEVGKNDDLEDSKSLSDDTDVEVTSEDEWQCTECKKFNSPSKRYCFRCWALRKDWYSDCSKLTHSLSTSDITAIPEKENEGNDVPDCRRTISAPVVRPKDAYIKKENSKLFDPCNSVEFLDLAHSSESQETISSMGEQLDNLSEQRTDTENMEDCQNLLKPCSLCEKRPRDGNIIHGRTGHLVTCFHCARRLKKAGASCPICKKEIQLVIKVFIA
Target sequence (Q00987 whole entry, looked up): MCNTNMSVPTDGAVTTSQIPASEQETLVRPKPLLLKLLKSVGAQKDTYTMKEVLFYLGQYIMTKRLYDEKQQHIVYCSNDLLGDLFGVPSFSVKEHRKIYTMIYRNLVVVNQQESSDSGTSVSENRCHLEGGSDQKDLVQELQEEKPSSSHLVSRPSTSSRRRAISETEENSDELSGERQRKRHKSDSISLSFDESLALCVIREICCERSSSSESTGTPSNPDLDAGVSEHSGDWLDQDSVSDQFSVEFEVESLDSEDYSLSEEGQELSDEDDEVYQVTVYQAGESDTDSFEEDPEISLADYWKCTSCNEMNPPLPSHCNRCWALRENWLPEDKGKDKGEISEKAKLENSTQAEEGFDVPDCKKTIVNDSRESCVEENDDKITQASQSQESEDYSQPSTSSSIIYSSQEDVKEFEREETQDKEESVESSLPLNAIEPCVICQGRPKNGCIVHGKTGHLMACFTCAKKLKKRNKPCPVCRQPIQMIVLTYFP
CSC inhib = blocks cancer stem cells; cancer stem cell-like cells viability, luminescence; inhibition, % at 7.5 µM; 300,000 tested, 1.1% active; in the data active = inhibition above about 75%; tested in HMLE shEcad cells
Jurkat NFkB conf = inhibitors of the PMA/ionomycin-induced NF-kB reporter in Jurkat cells, retest; shares compounds with Jurkat NFkB inh; Jurkat NF-kB luciferase, 16 h; inhibition, % at 4 µM; 2,700 tested, 27% active; AID 435020;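 active = inhibition reaching about 45% at 4 µM in either replicate, limit read from the data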;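 also: plate controls were PMA/ionomycin stimulated DMSO wells for no effect and unstimulated DMSO wells for full effect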
697 NFkB conf = lowers PMA/ionomycin-induced NF-kB signal in 697 B cells. shares compounds with 697 NFkB inh. inhibition, % at 4 µM. 697 B-cell NF-kB luciferase, 16 h. 2,000 tested, 35% active; in the data active = inhibition mostly above about 28%, no sharp cut-off; inactive = mostly below about 22%
Mdm2 MdmX conf = confirmation of human Mdm2/MdmX interaction inhibitors. shares compounds with Mdm2 MdmX PPI. Mdm2-MdmX binding, luminescent assay. inhibition, % at 8 µM. 10,000 tested, 55% active. AID 489028; in the data active = inhibition above about 40%
FLuc counter = full-length luciferase inhibition in Mdm2/MdmX counter-screen; 6,200 tested, 77% active; SaOS-2 full-length luciferase counterscreen, luminescence; shares compounds with Mdm2 MdmX PPI; inhibition, % at 8 µM; AID 504607;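 active = mean inhibition at 8 µM reaching about 37%, which flags the compound as non-specific, limit read from the data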;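 also: p53-null SaOS-2 cells with luciferase driven by a doxycycline-inducible promoter; compound on cells about two nights before reading with doxycycline added after day one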
An asterisk follows results filed as active; u = inconclusive; x = not tested or not shown. Only some compounds are listed: those with a hit (about 4.5% of all), similar ones and a draw of the others.

SMILES	aSyn 5UTR inh	Jurkat NFkB inh	697 NFkB inh	Gli-Sufu antag	Mdm2 MdmX PPI	CSC inhib	Jurkat NFkB conf	Mdm2 MdmX conf	FLuc counter	others
O=C(CSc1nccc(=O)[nH]1)Nc1cc(C(F)(F)F)ccc1N1CCOCC1	4	-16	-15	-5	-7	-6	x	x	x
COc1ccccc1-n1cnc2cc(NCc3cccs3)ccc21	u	51*	-83	44	51*	-7	19	55*	80*
CCCOc1ccccc1C1CC(=O)NC2=C1C(=O)CCC2 (stereo not drawn)	32	59*	-54	10	58*	52	25	56*	48*
NS(=O)(=O)c1ccc(O)c(NC(=O)c2ccc([N+](=O)[O-])cc2)c1	-4	1	8	-27	5	-2	x	x	x
Cc1ccc(Nc2nc(N)c3ccccc3n2)cc1Cl	-5	-167	-321	-58	-208	x	-120	x	x	697 NFkB conf=-372
Nc1nc(F)nc2c1ncn2[C@@H]1O[C@H](CO)[C@@H](O)[C@H]1O	122*	93*	75*	71*	99*	59	89*	100*	3	697 NFkB conf=92*
Cc1sc2nc(SCC(=O)C(C)(C)C)n(Cc3ccco3)c(=O)c2c1C	4	47	-54	-4	37	63	x	x	x
O=C(Nc1ccc(N2CCN(C(=O)c3cccs3)CC2)cc1)c1ccc([N+](=O)[O-])o1	106*	52*	-32	x	72*	100*	22	80*	39*
CCOc1ccc(NC(=O)/C(C#N)=C/c2ccc(N3CCCC3)c(C)c2)cc1	x	x	x	-1	x	17	x	x	x
COC(=O)c1ccccc1NC1=C/C(=N\S(=O)(=O)c2cccs2)c2ccccc2C1=O	-91	52*	17	-17	100*	102*	66*	79*	58*
CCOc1ccccc1N1CC(O)=C(c2nc3ccccc3s2)C1=N	54	59*	-11	9	57*	65	47	58*	58*
CN(CC(=O)Nc1ccc(Cl)cc1)C(=O)Cn1[nH]c(=O)c2ccccc2c1=O	14	2	7	0	14	-15	x	x	x
COc1cccc(CNC(=O)CCS(=O)(=O)c2cc3c(cc2C)NC(=O)CO3)c1	-4	-2	-1	-15	5	7	x	x	x
COc1cc(C2C(C#N)=C(N)Oc3cc(N(C)C)ccc32)cc2c1OCO2 (stereo not drawn)	59	67*	-107	45	78*	52	48*	64*	112*
COC(=O)c1[nH]c2ccc(F)cc2c1NS(=O)(=O)c1ccc(OC)cc1	100*	66*	-44	2	57*	56	47*	58*	62*
S=c1nc(NCc2cccc(Cl)c2)c2ccccc2[nH]1	3	-6	4	-4	19	x	x	x	x
CCCCc1ccc(-c2ccc(Br)cc2O)nc1	-6	-213	-273	-103	-239	14	-98	x	x	697 NFkB conf=-169
COc1ccc(C2c3ccc4ccccc4c3Oc3ncn(CCN(C)C)c(=N)c32)cc1 (stereo not drawn)	-16	51*	19	15	91*	16	4	43*	64*
O=C(CSc1ccc(C(F)(F)F)cc1[N+](=O)[O-])Nc1ccc2ccccc2c1	-3	-12	11	-5	-13	9	x	x	x
Cc1ccc(-n2nc3c(N4CCC(C(=O)N5CCCCCC5)CC4)nnc(C)c3c2C)cc1	27	46	-9	40	50	-20	x	x	x
CSc1nccc(-c2nn(-c3ccc(C)cc3)ccc2=O)n1	37	58*	-4	2	51*	50	49*	73*	59*
COc1cc2c(cc1OC)C(C)N(C(=O)c1cc(C)on1)CC2 (stereo not drawn)	97*	64*	21	37	61*	54	51*	68*	82*
